Here are results for 14 compounds from PubChem BioAssay (NCATS).

Each structure is given as a SMILES string. Values joined by “and” are separate entries in the source; they are usually repeats but may differ in a detail not shown here. Equal values may be shown once. Results filed as inconclusive are left out. A number with no mark means an inactive call. Active and inactive are the calls of the source. The call rests on the fitted dose curve; in most records, active means well fitted curve in the direction sought with a large enough effect; inconclusive means small, poorly fitted or top-dose-only effect, or another doubt; inactive means no such curve, though single readings can be large; an effect the other way counts as inactive or inconclusive.

For one assay, the system named is CRL-7250. The assay can be described thus: Cytotoxic Profiling of Annotated Libraries Using Quantitative High-Throughput Screening (AID 1296008). Further: nearly all actives have a fitted effect of over 60% in size. The following applies: Five cell lines viability, CellTiter-Glo ATP luminescence, 48-72 h; max response: hits give low values. The gist of the method:
(§1)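 Cytotoxicity was measured as CellTiter-Glo ATP luminescence, read after 10 min at room temperature. Compound treatment of the cells lasted 48 or 72 hr at 37 degrees Celsius in a qHTS format.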
(ATP-based viability assays read luminescence as a measure of living cells.)

For a further assay, the system named is HEK293. Described as above. The following applies: Five cell lines viability, CellTiter-Glo ATP luminescence, 48-72 h; max response: hits give low values. The procedure, abridged: as §1
In a further assay the test system is KB-3-1. The description is as above. The settings on record: Five cell lines viability, CellTiter-Glo ATP luminescence, 48-72 h; max response: hits give low values. The procedure, abridged: as §1
Assay [1] has as its system NIH3T3. The assay is described as above. The following applies: Five cell lines viability, CellTiter-Glo ATP luminescence, 48-72 h; max response: hits give low values. The procedure, abridged:
as §1

In a further assay the test system is MKL-2. Kind of assay: qHTS assay to identify novel small-molecules to repurpose for Merkel cell carcinoma treatment (AID 1296009). Further: nearly all actives have a fitted effect of over 60% in size. The settings on record: MCC and control cell lines, CellTiter-Glo viability, 72 h; series mostly up to 46 µM. The procedure, abridged:
(§2)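 72 hr, 37 degree celsius; NPC 8-pt / MIPE 11-pt dose response; compound pinned in DMSO; CellTiter-Glo, 10 min RT, luminescence; normalized to no-cell and DMSO controls.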
In general terms: In qHTS, concentration-response curves come from the screen itself.

Another assay has as its system UISO. Described as above. The settings on record: MCC and control cell lines, CellTiter-Glo viability, 72 h; series mostly up to 46 µM. The procedure, abridged: as §2
Assay [2] has as its system HaCat. The assay can be described thus: Cytotoxic Profiling of Annotated Libraries Using Quantitative High-Throughput Screening (AID 1296008). Further: nearly all actives have a fitted effect of over 60% in size. The settings on record: Five cell lines viability, CellTiter-Glo ATP luminescence, 48-72 h; max response: hits give low values. The gist of the method: as §1
For the next assay, the system named is MCC-13. The assay can be described thus: qHTS assay to identify novel small-molecules to repurpose for Merkel cell carcinoma treatment (AID 1296009). Further: nearly all actives have a fitted effect of over 60% in size. The following applies: MCC and control cell lines, CellTiter-Glo viability, 72 h; series mostly up to 46 µM. The procedure, abridged:
as §2

The subject of a further assay is MCC-26. Described as above. The settings on record: MCC and control cell lines, CellTiter-Glo viability, 72 h; series mostly up to 46 µM. The procedure, abridged:
as §2

The subject of another assay is WaGa. The description is as above. The following applies: MCC and control cell lines, CellTiter-Glo viability, 72 h; series mostly up to 46 µM. The procedure, abridged:
as §2

In the next assay the test system is MKL-1. The assay is described as above. The settings on record: MCC and control cell lines, CellTiter-Glo viability, 72 h; series mostly up to 46 µM. The procedure, abridged: as §2
Assay [3] has as its system NIH3T3. The description is as above. The following applies: MCC and control cell lines, CellTiter-Glo viability, 72 h; at 44.8 µM (top of the series) unless noted. The procedure, abridged:
as §2

For assay [4], the system named is HACAT. Described as above. The settings on record: MCC and control cell lines, CellTiter-Glo viability, 72 h; at 44.8 µM (top of the series) unless noted. The procedure, abridged:
as §2

In a further assay the test system is C33A. Kind of assay: Primary qHTS to identify gynecologic anti-cancer compounds using libraries of approved drugs and bioactive compounds (AID 1345084). Further: nearly all actives have a fitted effect of over 55% in size. The following applies: Gynecologic cancer cell panel viability, ATPlite luminescence, 48 h; series mostly up to 57.5 µM. The procedure, abridged:
(§3)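 Five-concentration response, 48 h; readout is ATP-driven luciferase luminescence.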

The test system of another assay is CASKI. The assay is described as above. The settings on record: Gynecologic cancer cell panel viability, ATPlite luminescence, 48 h; series mostly up to 57.5 µM. The procedure, abridged: as §3
Another assay has as its system Es-2. The assay is described as above. The settings on record: Gynecologic cancer cell panel viability, ATPlite luminescence, 48 h; series mostly up to 57.5 µM. The procedure, abridged:
as §3

The subject of a further assay is HeLa. Described as above. The settings on record: Gynecologic cancer cell panel viability, ATPlite luminescence, 48 h; series mostly up to 57.5 µM. The gist of the method: as §3
On the % scale 0 is the no-effect control and ±100 the full control effect; potency means the concentration at half of the fitted maximal effect.

With `CCNC(=O)Nc1ccc(-c2nc3c(c(N4CCOC[C@H]4C)n2)CCN(C2COC2)C3)cc1`, the Potency in the assay with CRL-7250 was 0.296 µM (active); in the assay with HEK293, 0.743 µM (active); with KB-3-1, 1.32 µM (active); with NIH3T3 [1] it was 5.9 µM (active); in the assay with UISO it was 3.72 µM (active). In addition, in the assay on MKL-2, the Potency result is “inactive”.

Turning to `O=C1CSC(=O)N1C(CCc1ccncc1)COc1ccc(-c2cccc([N+](=O)[O-])c2)cc1` (stereo not given), the max response in the assay with CRL-7250 is -33.8%; in the assay with HaCat [2] it was -30.8%; in the assay with KB-3-1, -6.99%; in the assay on NIH3T3 [1] it was -3.92%. Further, the Potency entry in the assay on MCC-13 and with MCC-26 was “inactive” each time. Moreover, the Potency in the assay on MKL-2 was 18.7 µM (active); with UISO, 13.2 µM (active); with WaGa, 16.6 µM (active).

In the case of `O=C(C=CC=Cc1ccc2c(c1)OCO2)N1CCCCC1`, the max response is -3.96% in the assay on CRL-7250, -2.24% in the assay with HaCat [2] and -6.15% in the assay with KB-3-1. The call with NIH3T3 [1] and with NIH3T3 [3] was inactive. Besides, the Potency result with MCC-13, in the assay on MKL-1, in the assay with MKL-2, in the assay with UISO and in the assay on WaGa was “inactive” throughout.

Consider `COC(=O)C1C2CC3c4[nH]c5cc(OC)ccc5c4CCN3CC2CC(OC(=O)c2cc(OC)c(OC)c(OC)c2)C1OC` (stereo not given), for which the max response in the assay on CRL-7250 is -19.7%; in the assay on KB-3-1 it was 3.89%; in the assay with NIH3T3 [1], -9.23%. Moreover, the compound was called inactive in the assay on HaCat [2] and with HACAT [4]. Moreover, the Potency result in the assay with MCC-13, in the assay on MCC-26, in the assay on MKL-1, with MKL-2, in the assay with UISO and with WaGa was “inactive” in each case.

As for `Cn1cnc(=N)c2[nH]cnc21`, the Potency in the assay with CRL-7250 is 8.33 µM (active); in the assay on HaCat [2], 13.2 µM (active); in the assay with KB-3-1, 10.5 µM (active); in the assay with NIH3T3 [1], 9.35 µM (active); with MCC-13, 14.8 µM (active); in the assay with MKL-1, 7.43 µM (active). The Potency in the assay with MKL-2 is 0.209 µM (active); in the assay with UISO, 5.26 µM (active); in the assay with WaGa, 0.296 µM (active).

As for `C#Cc1cccc(Nc2ncnc3cc(OCCOC)c(OCCO)cc23)c1`, the Potency in the assay with CRL-7250 was 14.8 µM (active); in the assay with HEK293, 16.6 µM (active); in the assay on NIH3T3 [1], 20.9 µM (active). The Potency entry in the assay on MCC-13 and in the assay with MCC-26 was “inactive” each time.

Take `C[C@@]12C[C@@]3(O)O[C@@H](O1)[C@]1(COC(=O)c4ccccc4)[C@@H]3C[C@@]12O[C@@H]1O[C@H](CO)[C@@H](O)[C@H](O)[C@@H]1O`: the max response in the assay with CRL-7250 was 4.21%. Further, the result in the assay on HaCat [2], in the assay with KB-3-1, with NIH3T3 [1], with HACAT [4] and in the assay with NIH3T3 [3] was inactive. For the same compound, the Potency entry in the assay on MCC-13, in the assay with MCC-26, with MKL-1, in the assay with MKL-2, in the assay with UISO and in the assay on WaGa was “inactive” throughout.

In the case of `NS(=O)(=O)OC[C@@H]1C[C@@H](n2ccc3c(N[C@H]4CCc5ccccc54)ncnc32)C[C@H]1O`, the Potency in the assay with CRL-7250 is 2.64 µM (active); in the assay on HEK293, 0.526 µM (active); in the assay with MCC-13 it was 5.9 µM (active); with UISO it was 1.18 µM (active); in the assay on WaGa it was 1.48 µM (active). In the assay on NIH3T3 [1], the max response is -27.1%.

In the case of `Cc1ccccc1C(=O)Nc1ccc(C(=O)N2CCCC(O)c3cc(Cl)ccc32)c(C)c1` (stereo not given), the max response was -23.5% with CRL-7250, 1.52% in the assay with HaCat [2] and -21% in the assay with NIH3T3 [1]. Further, the result with KB-3-1 was inactive. Besides, the Potency result with MCC-13, in the assay on MCC-26, with MKL-1, with MKL-2, in the assay on UISO and in the assay on WaGa was “inactive” in each case. The Potency entry in the assay on C33A, with CASKI, with Es-2 and in the assay with HeLa was “inactive” in each case.

As to `O=C(NCc1ccccc1)[C@H](Cc1ccccc1)NC(=O)[C@@H]1O[C@@H]1C(=O)NCCc1ccc(O)cc1`, the result in the assay on CRL-7250, in the assay with HaCat [2] and with HACAT [4] was inactive. Further, the max response was 8.9% with KB-3-1 and 3.87% in the assay on NIH3T3 [1]. For the same compound, the Potency entry in the assay on MCC-13, with MKL-1 and in the assay with UISO was “inactive” throughout.

Consider `C[C@H](NC(=O)[C@@H](O)c1cc(F)cc(F)c1)C(=O)N[C@@H]1C(=O)N(C)c2ccccc2-c2ccccc21`, for which the max response in the assay with CRL-7250 was -10.4%; with HaCat [2], -6.76%; with KB-3-1, -9.73%; with NIH3T3 [1], -4.85%. The Potency entry in the assay with MCC-13, in the assay with MCC-26, in the assay with MKL-1, in the assay with MKL-2, in the assay on UISO and in the assay with WaGa was “inactive” in each case.

Take `COc1cc(C=CC(=O)CC(=O)C=Cc2ccc(O)c(OC)c2)ccc1O`: the Potency is 34 µM (active) with CRL-7250; 24.1 µM (active) in the assay with HEK293; 38.2 µM (active) in the assay with KB-3-1; 10.8 µM (active) in the assay with MKL-1; 8.55 µM (active) in the assay on MKL-2; 21.5 µM (active) with UISO. In the assay with WaGa, the Potency was 9.59 µM (active).

Take `CCn1c(=O)c2c(nc(C=Cc3ccc(OC)c(OC)c3)n2C)n(CC)c1=O`: the max response in the assay on CRL-7250 was -2.94%; in the assay with HaCat [2] it was -8.26%; in the assay on KB-3-1 it was 9.4%. Besides, the compound was called inactive in the assay on NIH3T3 [1] and in the assay on NIH3T3 [3]. Also, the Potency entry in the assay on MCC-13, in the assay with MCC-26, in the assay with MKL-1, in the assay with UISO, with WaGa and with C33A was “inactive” throughout. In addition, the Potency result with CASKI, in the assay on Es-2 and with HeLa was “inactive” in each case.

Turning to `CS(=O)(=O)N1CCc2c(-c3cnc(N)nc3)nc(N3CCOCC3)nc21`, the Potency was 0.935 µM (active) in the assay with CRL-7250; 1.16 µM (active) in the assay with HaCat [2]; 4.61 µM (active) with KB-3-1; 743 nM (active) and 1.84 µM (active) in the assay with NIH3T3 [1]; 2 µM (active) in the assay with CASKI; 3.55 µM (active) with HeLa. Further, the Potency result in the assay with MCC-13, in the assay with MKL-1 and in the assay with MKL-2 was “inactive” throughout.
